# Bioassay records as filed in PubChem BioAssay.
# An excerpt weighted towards active compounds, which were near 3.4% of everything screened.
# FBW7 act: FBW7 E3 ligase activators, primary screen, biochemical, AlphaScreen, human; AID 1259310, 2017; AlphaScreen FBW7–phospho-cyclin E peptide binding, activator screen; normalized activity (activation), % at 26.1 µM; 650,000 compounds, 0.13% hits; in the data active means normalized activity above about 1.9%;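 further: purified mutant Fbw7 with reduced substrate affinity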
# GPR151 activ: activators of human GPR151, primary screen, cell-based, PathHunter beta-arrestin, luminescence; G-protein coupled receptor 151 (Homo sapiens), Q8TDV0; PathHunter beta-arrestin GPR151 cells; activation, % at 11.2 µM; 650,000 compounds, 1% hits; AID 1508602, 2020; in the data active means activation above about 4.9%;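 further: 0% = median of compound wells and 100% = cells with positive control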
# MITF primary: MITF inhibitors, primary screen, biochemical, AlphaScreen, human; AID 1259374, 2018; inhibition, % at 2.6 µM; 650,000 compounds, 0.91% hits; Microphthalmia-associated transcription factor (Homo sapiens), O75030; AlphaScreen MITF homodimerization, bead proximity signal; in the data active means inhibition above about 50%;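 further: 0% = vehicle wells with protein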
# Target sequence (O75030 whole entry, looked up): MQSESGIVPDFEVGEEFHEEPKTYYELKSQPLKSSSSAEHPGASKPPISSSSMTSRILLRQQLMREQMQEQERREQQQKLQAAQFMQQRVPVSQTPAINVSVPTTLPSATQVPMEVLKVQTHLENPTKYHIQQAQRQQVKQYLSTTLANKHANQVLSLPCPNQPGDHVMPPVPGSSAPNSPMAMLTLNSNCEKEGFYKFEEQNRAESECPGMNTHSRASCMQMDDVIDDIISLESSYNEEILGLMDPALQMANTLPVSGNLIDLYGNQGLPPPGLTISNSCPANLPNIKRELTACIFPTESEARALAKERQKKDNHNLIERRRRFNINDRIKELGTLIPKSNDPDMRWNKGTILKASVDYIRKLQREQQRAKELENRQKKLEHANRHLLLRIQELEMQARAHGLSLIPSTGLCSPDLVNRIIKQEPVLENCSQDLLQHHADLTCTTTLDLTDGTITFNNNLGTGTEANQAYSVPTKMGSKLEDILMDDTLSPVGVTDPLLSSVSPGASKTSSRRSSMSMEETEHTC
# TEAD-YAP block: TEAD-YAP interaction inhibition, primary screen, TEAD-YAP interaction inhibitor project, luminescence, HEK-TIYL cells. TEAD-Gal4/YAP UAS-luciferase luminescence. inhibition, % at 9.12 µM. 640,000 compounds, 1.4% hits; in the data active means inhibition above about 32%;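 further: 0% = median of test compound wells and 100% = reference inhibitor wells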
# Active calls of the source: *.
SMILES,FBW7 act,GPR151 activ,MITF primary,TEAD-YAP block
COc1ccc(C2C(C(=O)NC3CCCCC3)CC(=O)N2c2ccc(OC)cc2)cc1 (stereo not given),0.2,4.3,0.5,4.7
Cc1ccc(OCC(=O)Nc2ccccc2C(C)C)c(Br)c1,0.0,-0.2,3.6,-34.7
O=c1nc(N/N=C/c2ccc(O)cc2)cn[nH]1,0.1,-3.3,27.6,-2.4
Cc1cc2n(n1)c1cc(C)nn1c1c(S(=O)(=O)O)c(C)nn21,0.0,0.5,0.9,-0.1
COCCn1c(C)cc(C(=O)CN2C(=O)NC(C)(c3ccc(C(C)(C)C)cc3)C2=O)c1C (stereo not given),-0.1,0.6,2.4,36.4*
Cc1cc(C(=O)N2CCCC(c3nc(-c4ccncc4)ncc3-c3ccccc3C)C2)no1 (stereo not given),0.0,1.1,-7.5,58.3*
Cc1ccc2nc(-c3cc(N)cc(N)c3)oc2c1,-0.1,-2.8,9.1,55.6*
Fc1cccc(-c2cnn3c(NCCc4cccnc4)ccnc23)c1,-0.2,3.8,7.4,17.1
Cc1nc2ccccc2n1CC(O)COc1ccc2ccccc2c1Br (stereo not given),0.1,-1.2,5.8,44.6*
O=C(C(=O)N1CCN(Cc2ccc3c(c2)OCO3)CC1)N1CCN(Cc2ccc3c(c2)OCO3)CC1,0.8,-2.0,-11.3,1.6
CC(=O)Nc1ccc(Oc2nnc(C)c3ccccc23)cc1,-0.1,-1.0,-20.6,65.3*
Cc1cc(C)n(-c2ccc(N3CCN(C(=O)COc4ccccc4)CC3)nn2)n1,1.4,-0.8,16.7,3.1
COCCNc1ccnc2c(-c3ccc(C(=O)NC4CC4)cc3)cnn12,-0.5,0.8,-282.7,0.8
CC(C)n1cnc2c(Nc3ccccc3)nc(-c3ccc(C(N)=O)cc3)nc21,0.1,-0.5,-1.2,44.2*
O=C(Nc1ccccc1)c1ccc2nc(N3CCN(c4ccccn4)CC3)sc2c1,0.0,2.7,6.8,-31.9
CCCCc1ccc(NC(=O)c2ccccc2)cc1,0.1,-6.2,10.3,-11.7
CC1(C)Cc2nc3sc4c(N5CCNCC5)ncnc4c3cc2CS1,0.0,-1.2,14.7,43.9*
CC1Cc2ccccc2N1C(=O)CNCCN(C)C (stereo not given),-0.2,-0.3,-3.1,-6.7
COc1ccccc1OCc1nc2ccc(-c3ccnc(N)n3)cc2[nH]1,0.2,-0.3,12.4,14.2
O=C(NC1CC1)c1ccc(-c2nc(NCc3cccc(C(F)(F)F)c3)c3ncn(-c4ccsc4)c3n2)cc1,0.3,1.0,6.4,8.1
COc1cc(NC(=O)Cn2nc(C(F)(F)F)cc2C)c(OC)cc1Cl,0.0,2.4,7.7,6.7
CCOC(=O)C1(Cc2ccccc2C(F)(F)F)CCN(C(=O)Cc2nonc2C)CC1,0.2,0.0,1.6,-41.2
Nc1ccc(-c2nc3ccccc3s2)cc1N,0.0,-7.2,-8.0,28.8
CCOC(=O)C1=C(C)Nc2nnnn2C1c1cc(Br)c(OC)c(OC)c1 (stereo not given),0.9,1.0,2.8,53.4*
COc1ccc(/C=N/NC(=O)c2[nH]nc3c2CCc2ccccc2-3)cc1OC,0.1,-1.6,11.7,45.8*
SMILES,FBW7 act,GPR151 activ,MITF primary,TEAD-YAP block
CNC(=O)c1ccccc1Nc1nc(Nc2ccc(N3CCOCC3)c(F)c2)ncc1Cl,0.0,1.8,-3.0,63.0*
COc1cccc(C(=O)/C=C/Nc2ccc([N+](=O)[O-])cc2OC)c1,-0.1,0.4,1.1,34.6*
O=C(/C=C/c1cnc2ccccc2n1)OCC(=O)c1ccc(Br)s1,0.0,-1.3,9.4,7.5
Nc1cc(-c2ccccc2)nc2ccccc12,-0.1,-0.8,3.4,13.5
COc1ccc(OC)c(C2=NOC(C(=O)NCc3ccccc3)C2)c1 (stereo not given),-0.2,0.6,16.1,15.7
CCc1ccc(NC(=O)CNC(=O)c2nn(-c3ccc(OC)cc3OC)c(=O)c3ccccc23)cc1,0.1,-0.5,3.8,7.8
COc1ccc2c(c1)O/C(=C\c1ccc(OC(C)=O)c(OC)c1)C2=O,0.0,2.8,-10.9,43.0*
O=C(NCc1cccs1)c1cc(N2C(=O)C3C4CCC(C4)C3C2=O)ccc1Cl (stereo not given),-0.1,0.8,-5.2,17.9
CCCCN(CC)C(=O)c1c[nH]c2ccc(S(=O)(=O)N(C)c3ccc(Cl)cc3)cc2c1=O,0.0,0.8,-3.6,-1.0
CCOC(=O)C1=C(C)NC(C)=C(C(=O)OCC)C1c1ccccc1F,2.1*,-1.1,16.8,5.4
Cc1cccc(NC(=O)CSCCO)c1C,0.3,-0.8,8.2,13.4
c1ccc(-n2cnc3c(NCc4nc5ccccc5[nH]4)nc(Nc4ccccn4)nc32)cc1,-0.2,-1.3,-2.6,53.4*
CN(C1=C(Cl)C(=O)N(c2ccc(I)cc2)C1=O)c1ccccc1,-0.1,0.2,22.7,56.0*
COc1ccc(OC)c(CN2CCCC(C(=O)NN)C2)c1 (stereo not given),-0.3,0.2,50.2,-6.9
CC1CC2(C)Oc3ccccc3CC2C(C)C1CNCCCN(C)C (stereo not given),0.0,0.1,23.1,38.2*
COc1ccc(N=c2oc3ccccc3cc2-c2nc3ccccc3[nH]2)cc1,0.3,-10.0,10.1,38.2*
COc1ccc(/C=C2/SC(=Nc3ccccc3Cl)NC2=O)cc1,-0.1,1.2,3.4,37.0*
CSc1ccccc1N=CC1=C(O)CC(c2ccccc2)CC1=O (stereo not given),0.1,0.3,12.7,4.7
CN(C)CCN(Cc1ccccc1)C1CCN(Cc2ccncc2)CC1,-0.2,0.1,-3.0,1.2
Cn1ccc2cc(Nc3nccc(-c4cncc(N5CCOCC5)c4)n3)ccc21,-0.8,-1.2,21.3,81.1*
COc1ccc(NC(=O)N(CCCO)Cc2cc3cccc(C)c3[nH]c2=O)cc1,0.1,-0.4,4.0,-3.4
CC(=O)N1CCc2c(sc(NC(=O)CCc3ccccc3)c2C(N)=O)C1,0.0,-0.5,9.2,51.2*
OC1CCCN(c2ncn(-c3ccc(Nc4nccc(-c5cc(F)cc(N6CCOCC6)c5)n4)cc3)n2)C1 (stereo not given),0.2,-1.9,13.8,56.8*
CCC(C)C1N=C2c3ccccc3N=C(SCC(=O)c3ccc(O)c(O)c3)N2C1=O (stereo not given),-0.5,-0.2,60.9*,-0.5
N#Cc1cc(-c2ccnc(Nc3ccc(CN4CCCCC4)cc3)n2)cc(N2CCOCC2)c1,-0.1,0.3,0.8,36.3*
SMILES,FBW7 act,GPR151 activ,MITF primary,TEAD-YAP block
O=C(Nc1ccc2c(c1)OCCO2)c1ccccc1NC(=S)NCCN1CCOCC1,-0.1,-7.6,-6.9,73.4*
Cc1cccc(NC(=O)C2CCN(c3ccc(-c4cccs4)nn3)CC2)n1,0.4,-9.7,18.8,54.8*
COc1cccc(/C=C/c2nc3ccccc3c(=O)[nH]2)c1O,0.3,-10.8,15.1,64.9*
COc1ccc(C)cc1NC(=O)NCCNc1cc(-n2nc(C)cc2C)ncn1,-0.3,0.4,0.4,50.5*
CN1CCN(C(=O)c2cc3ncc(Br)cn3n2)CC1,0.1,0.9,-5.4,-1.4
Cc1cc2c(cc1C)C(c1ccccc1OC(C)C)CC(=O)N2 (stereo not given),0.0,2.2,7.3,55.2*
